Results published in the supplement of paper PMC3414501.
Structures can show the parent of a compound that is named as a salt. Unmarked numbers belong to inactive results.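 The calls were made as follows: active = HIS4 sensitivity z-score above 5 vs DMSO controls; inactive = score 5 or below.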

test system: S. cerevisiae NKY1551 his4x/his4B, sporulating; assay: HIS4 meiotic recombination assay sensitivity score (z-score vs DMSO controls); higher = stronger inhibition of sporulation/recombination, active = hit call of the paper
Method: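 NIH Clinical Collection compounds were added 1:100 from stock (about 100 µM final) to S. cerevisiae. Growth: average doubling time (AvgG) over 24 h of BY4741 (wild-type) or AD1-9 (drug-efflux-pump deficient) in rich media. HIS4: the his4x/his4B heteroallelic recombination reporter strain (SK1) was sporulated 5 h with compound at 30°C, then colony density was read on -his plates after 48 h. Sensitivity score = (compound − mean of 8 DMSO controls)/SD of DMSO controls. Hit cutoffs are >2 for growth and >5 for sporulation.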

| SMILES | HIS4 meiotic recombination assay sensitivity score |
| --- | --- |
| CC(C)c1ccc2oc3nc(N)c(C(=O)O)cc3c(=O)c2c1 [Amlexanox] (stock concentration (mM, diluted 1:100): 10) | 0.07 |
| CN1[C@@H](CC(=O)c2ccccc2)CCC[C@H]1C[C@H](O)c1ccccc1 [Lobeline hydrochloride] (stock concentration (mM, diluted 1:100): 10) | 0.57 |
| COC(=O)C1=C(C)NC(C)=C(C(=O)OC(C)C)C1c1cccc2nonc12 (stereo not given) [Isradipine] (stock concentration (mM, diluted 1:100): 9.9) | 5.46 (active) |
| CS(=O)(=O)c1ccc(-c2cc(Br)sc2-c2ccc(F)cc2)cc1 (stock concentration (mM, diluted 1:100): 10) | 1.98 |
| CCN(CC)C(=O)C1(c2ccccc2)CC1CN (stereo not given) [Milnacipran] (stock concentration (mM, diluted 1:100): 10) | -0.19 |
| COc1cc2nc(N(C)CCCNC(=O)C3CCCO3)nc(N)c2cc1OC (stereo not given) [Alfuzosin] (stock concentration (mM, diluted 1:100): 10) | -0.29 |
| C[C@H]1C[C@H]2[C@@H]3CCC4=CC(=O)C=C[C@]4(C)[C@@]3(Cl)[C@@H](O)C[C@]2(C)[C@@]1(O)C(=O)CO [Beclomethasone] (stock concentration (mM, diluted 1:100): 10) | -3.46 |
| Cc1ccsc1C(=CCCN1CCC[C@@H](C(=O)O)C1)c1sccc1C [Tiagabine hydrochloride] (stock concentration (mM, diluted 1:100): 9.1) | 5.07 (active) |
| CNCC[C@@H](Oc1ccccc1C)c1ccccc1 [Atomexetine hydrochloride] (stock concentration (mM, diluted 1:100): 8.7) | 10.1 (active) |
| OCc1cccnc1 [3-Pyridinemethanol] (stock concentration (mM, diluted 1:100): 10) | 0.73 |
| Cc1c(OCC(F)(F)F)ccnc1C[S+]([O-])c1nc2ccccc2[nH]1 (stereo not given) [Lansoprazole] (stock concentration (mM, diluted 1:100): 10.1) | 1.42 |
| C[C@H]1O[C@H](O[C@H]2[C@H](O)[C@@H](O)[C@@H](O[C@H]3[C@H](O)[C@@H](O)C(O)O[C@@H]3CO)O[C@@H]2CO)[C@H](O)[C@@H](O)[C@@H]1N[C@H]1C=C(CO)[C@@H](O)[C@H](O)[C@H]1O (stereo not given in full) [Acarbose] (stock concentration (mM, diluted 1:100): 10) | -0.56 |
| Clc1ccccc1C(c1ccccc1)(c1ccccc1)n1ccnc1 [Clotrimazole] (stock concentration (mM, diluted 1:100): 10) | -0.98 |
| CCOC(=O)C1=C(C)NC(C)=C(C(=O)OCC)C1c1ccccc1/C=C/C(=O)OC(C)(C)C [Lacidipine] (stock concentration (mM, diluted 1:100): 10) | 0.32 |
| O=C1CC2(CCCC2)CC(=O)N1CCNCC1COc2ccccc2O1 (stereo not given) (stock concentration (mM, diluted 1:100): 10) | -0.57 |
| OCCN1CCN(CCCN2c3ccccc3Sc3ccc(C(F)(F)F)cc32)CC1 [Fluphenazine hydrochloride] (stock concentration (mM, diluted 1:100): 10) | 7.55 (active) |
| CN(C)CCCSc1ccccc1NC(=O)/C=C/c1ccccc1 [Cinanserin] (stock concentration (mM, diluted 1:100): 10) | 7.73 (active) |
| COC1=C(OC)C(=O)C(CCCCCCCCCCO)=C(C)C1=O [Idebenone] (stock concentration (mM, diluted 1:100): 10.2) | -0.57 |
| CC(=O)N1CCN(c2ccc(OCC3COC(Cn4ccnc4)(c4ccc(Cl)cc4Cl)O3)cc2)CC1 (stereo not given) [Ketoconazole] (stock concentration (mM, diluted 1:100): 10) | -1.74 |
| CN(CCOc1ccc(CC2SC(=O)NC2=O)cc1)c1ccccn1 (stereo not given) [Rosiglitazone maleate] (stock concentration (mM, diluted 1:100): 7.6) | 0.95 |

| SMILES | HIS4 meiotic recombination assay sensitivity score |
| --- | --- |
| NC(=O)N1c2ccccc2CC(=O)c2ccccc21 [Trileptal] (stock concentration (mM, diluted 1:100): 10) | -2.89 |
| CCCN1CCCC[C@H]1C(=O)Nc1c(C)cccc1C [Ropivacaine hydrochloride] (stock concentration (mM, diluted 1:100): 7.7) | 2.62 |
| COc1cc(N)c(Cl)cc1C(=O)NC1CCN(CCCOc2ccc(F)cc2)CC1OC (stereo not given) [Cisapride] (stock concentration (mM, diluted 1:100): 10.5) | -0.37 |
| CC(C)c1ccc2c(c1)c(SC(C)(C)C)c(CC(C)(C)C(=O)O)n2Cc1ccc(Cl)cc1 [Tocris-1311] (stock concentration (mM, diluted 1:100): 10) | -0.42 |
| Cc1c(O)cccc1C(=O)N[C@@H](CSc1ccccc1)[C@H](O)CN1C[C@H]2CCCC[C@H]2C[C@H]1C(=O)NC(C)(C)C [Nelfinavir mesylate] (stock concentration (mM, diluted 1:100): 8.6) | 0.21 |
| O=C1N(c2ccccc2)c2ccccc2C1(Cc1ccncc1)Cc1ccncc1 (stock concentration (mM, diluted 1:100): 10) | 0.8 |
| CNNCc1ccc(C(=O)NC(C)C)cc1 [Procarbazine hydrochloride] (stock concentration (mM, diluted 1:100): 8.6) | -1.19 |
| CCC(=O)O[C@]1(C(=O)SCF)[C@H](C)C[C@H]2[C@@H]3C[C@H](F)C4=CC(=O)C=C[C@]4(C)[C@@]3(F)[C@@H](O)C[C@@]21C [Fluticasone propionate] (stock concentration (mM, diluted 1:100): 10) | -1.24 |
| CN(C)CCC=C1c2ccccc2COc2ccccc21 [Doxepin] (stock concentration (mM, diluted 1:100): 10) | 3.87 |
| Cc1nc2ccccn2c(=O)c1CCN1CCC(C(=O)c2ccc(F)cc2)CC1 [Pirenperone] (stock concentration (mM, diluted 1:100): 10) | 2.21 |
| Cn1c(NCCN(CCO)CCCc2ccc([N+](=O)[O-])cc2)cc(=O)n(C)c1=O [Nifekalant hydrochloride] (stock concentration (mM, diluted 1:100): 9.2) | -0.61 |
| Clc1cccc(Cl)c1NC1=NCCN1 [Clonidine] (stock concentration (mM, diluted 1:100): 10) | -0.25 |
| COc1cc(C[C@@H](CO)[C@H](CO)Cc2ccc(O)c(OC)c2)ccc1O [Secoisolariciresinol] (stock concentration (mM, diluted 1:100): 10) | -0.73 |
| O=c1cnn([C@@H]2O[C@H](CO)[C@@H](O)[C@H]2O)c(=O)[nH]1 [6-Azauridine] (stock concentration (mM, diluted 1:100): 10) | -1.27 |
| COc1ccc(CN2CCN(C(c3ccc(F)cc3)c3ccc(F)cc3)CC2)c(OC)c1OC [Lomerizine dihydrochloride] (stock concentration (mM, diluted 1:100): 8.7) | -0.52 |
| NC1CCN(c2nc3c(cc2F)c(=O)c(C(=O)O)cn3-c2ccc(F)cc2F)C1 (stereo not given) [Tosufloxacin tosylate] (stock concentration (mM, diluted 1:100): 7) | -2.15 |
| CC(COc1ccccc1Cc1ccccc1)N1CCCCC1 (stereo not given) [Benproperine phosphate] (stock concentration (mM, diluted 1:100): 10) | 7.79 (active) |
| O=C(O[C@@H]1Cc2c(O)cc(O)cc2O[C@@H]1c1cc(O)c(O)c(O)c1)c1cc(O)c(O)c(O)c1 [Epigallocatechin gallate] (stock concentration (mM, diluted 1:100): 10) | 0.29 |
| CC1=Nc2ccc(Cl)cc2S(=O)(=O)N1 [Diazoxide] (stock concentration (mM, diluted 1:100): 10) | -1.19 |
| Cc1cn([C@H]2C=C[C@@H](CO)O2)c(=O)[nH]c1=O [Stavudine] (stock concentration (mM, diluted 1:100): 10) | -1.75 |
